Screens from PubChem.
This excerpt belongs to a sample that is enriched for hits.
TDP1 inh: qHTS Assay for Inhibitors of Tyrosyl-DNA Phosphodiesterase (TDP1); Tyrosyl-DNA phosphodiesterase 1 (Homo sapiens), Q9NUW8; recombinant TDP1, AlphaScreen DNA substrate cleavage; Potency, µM (doses to about 130 µM), without a hit: top-dose activity change, negative = inhibition, most hits filed as inhibitors; hit rate 0.28% among 350,000; further: nearly all actives have a fitted effect of over 40% in size
Target sequence (Q9NUW8 whole entry, looked up): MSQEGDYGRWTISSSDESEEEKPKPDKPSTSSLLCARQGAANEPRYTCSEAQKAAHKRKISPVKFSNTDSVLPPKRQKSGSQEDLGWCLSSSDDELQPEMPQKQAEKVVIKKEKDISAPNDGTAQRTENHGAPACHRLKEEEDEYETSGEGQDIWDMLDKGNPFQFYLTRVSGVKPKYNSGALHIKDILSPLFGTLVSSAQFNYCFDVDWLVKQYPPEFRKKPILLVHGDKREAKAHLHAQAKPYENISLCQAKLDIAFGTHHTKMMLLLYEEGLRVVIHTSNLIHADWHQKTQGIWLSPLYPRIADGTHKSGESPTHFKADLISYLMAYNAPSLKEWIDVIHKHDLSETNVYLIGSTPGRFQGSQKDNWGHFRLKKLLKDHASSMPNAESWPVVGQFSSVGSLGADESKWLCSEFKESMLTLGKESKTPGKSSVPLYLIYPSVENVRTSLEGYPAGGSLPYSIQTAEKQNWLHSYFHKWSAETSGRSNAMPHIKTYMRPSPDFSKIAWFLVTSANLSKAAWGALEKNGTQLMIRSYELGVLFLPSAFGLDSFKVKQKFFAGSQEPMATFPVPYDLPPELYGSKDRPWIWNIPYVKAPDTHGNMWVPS
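Tdp1 1 nM final; 15 min RT w/ cpd; substrate 15 nM, 5 min; beads 10 ug/ml, 10 min; AlphaScreen read. Neg ctrl: no enzyme.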
GCN5L2 inh: qHTS Assay for Inhibitors of GCN5L2 | Histone acetyltransferase KAT2A (Homo sapiens), Q92830 | GCN5L2 HAT assay, ThioGlo1 CoA-SH fluorescence | Potency, µM (highest dose often 58.9 µM), inactives show at the highest dose activity change, negative = inhibition, actives largely listed as inhibitors | hit rate 0.21% among 390,000 | AID 504327, 2011
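Enzyme at 20nM final was mixed with library compounds for 15 min at room temperature. Peptide H3(1-25) at 75uM, acetyl-CoA at 70uM and ThioGlo1 at 50uM were then added. Plates were read immediately and after 20 min (Ex340nm/Em540nm).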
APE1 inh: qHTS Assay for Inhibitors of the Human Apurinic/apyrimidinic Endonuclease 1 (APE1); recombinant APE1, TAMRA/BHQ-2 abasic DNA cleavage fluorescence; Potency, µM (doses to about 65.8 µM), for the others: top-dose activity change, negative = inhibition, actives largely listed as inhibitors; hit rate 0.35% among 350,000;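 further: plate controls were vehicle for no effect and reference inhibitor for full effect; nearly all actives have a fitted effect of over 55% in size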
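Enzyme (0.75 nM final) and test compound are incubated 15 min at room temperature before adding 50 nM quenched THF abasic-site duplex. Cleavage dequenches TAMRA, followed at 525/598 nm over three reads one minute apart.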
BLM helicase inh: qHTS Assay for Inhibitors of Bloom's syndrome helicase (BLM). Potency, µM (doses to about 56.1 µM), inactives show at the top dose activity change, negative = inhibition, actives largely listed as inhibitors. hit rate 0.2% among 350,000. RecQ-like DNA helicase BLM (Homo sapiens), P54132. recombinant BLM DNA unwinding, fluorescence dequenching. AID 2528, 2010;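 further: plate controls were vehicle for no effect and no enzyme for full effect; nearly all actives have a fitted effect of over 35% in size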
KDM4E inh: qHTS Assay for Inhibitors of Human Jumonji Domain Containing 2E (JMJD2E); AID 2147, 2009; hit rate 1.6% among 230,000; JMJD2E catalytic domain, FDH-coupled NADH fluorescence (FDH is formaldehyde dehydrogenase); Lysine-specific demethylase 4E (Homo sapiens), B2RXH2; Potency, µM (top dose mostly 57.1 µM), inactives show top-dose activity change, negative = inhibition, actives largely listed as inhibitors; active means well fitted inhibition curve with a large enough effect, not every such curve was filed as active; inconclusive means small, poorly fitted or top-dose-only effect, or another doubt; inactive means no such curve, though single readings can be large or run the other way;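 further: 0% = wells with enzyme and -100% = buffer wells without enzyme; nearly all actives have a fitted effect of over 50% in size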
RECQ1 inh: qHTS Assay for Inhibitors of RecQ-Like Dna Helicase 1 (RECQ1) | ATP-dependent DNA helicase Q1 (Homo sapiens), P46063 | RECQ1 DNA unwinding, red fluorescence kinetic read | Potency, µM (titrated, usually from 57.3 µM), for inactives: top-dose activity, negative = inhibition, actives largely listed as inhibitors | hit rate 0.54% among 240,000 | AID 2549, 2010;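 further: plate controls were vehicle for no effect and no enzyme for full effect; nearly all actives have a fitted effect of over 30% in size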
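50 nM RECQ1T1 preincubated 15 min with compound in Tris pH 8.0 buffer with MgCl2, DTT, Tween-20 and 2.5 ug/ml poly(dI-dC); started with 200 nM TAMRA/BHQ-2 forked duplex and 2 mM ATP. Unwinding read as fluorescence (525/598 nm), two reads 2 h apart.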
Active calls of the source: *; i = inactive; ? = inconclusive; . = no result given; ! = not confirmed by another sample; [ ] = remark or other dose. Unless noted, the call rests on the fitted dose curve; in most records, active means well fitted curve in the direction sought with a large enough effect; inconclusive means small, poorly fitted or top-dose-only effect, or another doubt; inactive means no such curve, though single readings can be large; an effect the other way counts as inactive or inconclusive. Unless noted, on the % scale 0 is the no-effect control and ±100 the full control effect; potency means the concentration at half of the fitted maximal effect.

SMILES	TDP1 inh	GCN5L2 inh	APE1 inh	BLM helicase inh	KDM4E inh	RECQ1 inh
CCOc1ccc(NC(=O)c2oc3ccccc3c2NC(=O)COc2cccc(OC)c2)cc1	9%	0%	.	-3%	.	.
CCOc1ccc(/C=C2/SC(=S)N(C(C(=O)O)c3ccccc3)C2=O)cc1OCC (stereo unspecified)	10%	?	3%	-7%	?	22µM*
O=C(CCN1CCOCC1)N/N=C/c1cc(Br)cc(Br)c1O	2%	2%	-14%	-6%	28µM*	-3%
Cc1cc(C)cc(C(=O)N(C)[C@H](Cc2ccc(-c3ccccc3)cc2)C(=O)N[C@@H](Cc2c[nH]c3ccccc23)C(=O)O)c1	10%	32µM*!	-3%	-2%	-2%	-6%
CC1(C)Cc2c(c(-c3ccco3)[nH]c(=O)c2C#N)CS1	.	-4%	-9%	-2%	?	32µM*
O=S(=O)(O)c1cc(O)c2c(O)c(N=Nc3cc(Cl)ccc3O)c(S(=O)(=O)O)cc2c1	.	-11%	12µM*	70%	.	.
COc1cccc(C2c3c(ncn(-c4ccccc4Br)c3=N)Oc3ccc4ccccc4c32)c1 (stereo unspecified)	3%	.	.	.	.	.
COc1ccc(-n2c(=O)c(-c3cccs3)nc3cnc(N4CCOCC4)nc32)cc1	.	-21%	2%	5%	.	i
Oc1ccccc1/C=N/NC(=S)NC1CC2CCC1C2 (stereo unspecified)	9%	-7%	-4%	-13%	25µM*	-8%
NC(C(=O)O)c1cc(O)c(Cl)c(O)c1 (stereo unspecified)	-5%	32µM*	?	.	.	-20%
CC[n+]1ccc2cc(OC)c(OC)cc2c1Cc1ccc(OC)c(OC)c1	9%	?	20%	-15%	25µM*	i
CC(N=Cc1cc([N+](=O)[O-])ccc1O)c1ccccc1 (stereo unspecified)	3%	-9%	3%	1%	-12%	-1%
CC(C)n1c(=O)[nH]c2ccccc21	1%	-7%	5%	-2%	-3%	-14%
O=C(N/N=C/c1cc(Cl)ccc1O)c1ccncc1	13%	-4%	15%	2%	13µM*	-10%
COc1ccc(C2Nc3ccccc3C(=O)N2Cc2ccccc2Cl)cc1COc1ccc(NC(C)=O)cc1 (stereo unspecified)	1%	.	.	.	.	.
Nc1nc(N)nc(-c2cc(O)ccc2O)n1	-1%	1%	-10%	.	.	.
O=C(CSc1nnc2ccccn12)NC(=O)c1ccccc1Cl	25µM*	-10%	13µM*	.	.	.
N[C@H](C(=O)O)c1cccc(O)c1	18%	-7%	-2%	-1%	22µM*	-2%
COc1ccccc1N1CCN(Cc2cc(Br)c(O)c3ncccc23)CC1	9%	-7%	-1%	-3%	25µM*	-16%
O=c1c(C(c2ccccc2)c2c(O)sc3ccccc3c2=O)c(O)sc2ccccc12	7%	25µM*	-9%	?	-16%	32µM*
O=c1cc(-c2ccccc2Cl)oc2c(NS(=O)(=O)c3cc(Cl)cc(Cl)c3O)ccc(O)c12	19%	32µM*	0%[50.4 µM]	?	-23%	?
COc1cc2c(cc1OC)C(COc1ccc(F)cc1)N(C(=O)c1cccc(F)c1)CC2 (stereo unspecified)	10%	-4%	.	-11%	.	.
C=CCOC(=O)N[C@@H](Cc1ccccc1)/C(C(=O)OC)=C(\C)NCc1ccccc1	-6%	.	0%	-15%	-5%	-11%
S=c1nc(-c2cc(Cl)ccc2Cl)[nH][nH]1	8%	3.5µM*	14%	4%	-18%	-13%
COc1cc([N+](=O)[O-])cc(/C=N/NC(=O)Cn2cncn2)c1O	6%	1%	0%	-9%	14µM*	-7%
SMILES	TDP1 inh	GCN5L2 inh	APE1 inh	BLM helicase inh	KDM4E inh	RECQ1 inh
C/C(=N\NC(=O)CSCc1ccc([N+](=O)[O-])cc1)c1ccccc1O	0%	-3%	0%	-1%	25µM*	-4%
CC(Oc1ccc(O)cc1)(P(=O)(O)O)P(=O)(O)O	7%	-12%	?	-5%	1.6µM*	-6%
CCc1ccc(C(=O)c2cn(CC(=O)Nc3ccc4c(c3)OCO4)c3ccc(OC)cc3c2=O)cc1	.	-27%	.	14µM*	.	.
COc1ccc(NC(=O)C2=CC(c3ccc(C)cc3)=NS(=O)(=O)N2C)cc1OC	.	?	-17%	-10%	.	.
CCOC(=O)c1c(-c2cccs2)csc1NC(C)=O	-1%	-6%	-4%	-4%	8%	-3%
CCOC(=O)C1=C(C)N=c2s/c(=C/c3cccc([N+](=O)[O-])c3O)c(=O)n2C1c1ccc(OC)cc1OC (stereo unspecified)	.	-1%	24µM*	?	.	.
O=C(NCc1ccc(F)cc1)c1ccc(NC(=O)N2CC3CCCN3c3ccccc32)cc1 (stereo unspecified)	8%	-9%	.	-9%	.	.
Oc1ccc(/C=N/N2CCN(C3c4ccccc4-c4ccccc43)CC2)cc1O	11%	-15%	-1%	-11%	16µM*	-22%
CCCCOC(=O)CCN1C(=O)/C(=C2\SC(=S)N(CCC(=O)OCCCC)C2=O)SC1=S	3%	27%	0%	1%	-3%	-21%
Cc1ccc(-c2cc(C(=O)NC3=NCCS3)c3cc(Br)ccc3n2)o1	8%	?	0%	4%	8.9µM*	-26%
CCC(O)OC(O)CC (stereo unspecified)	5%	.	?	.	.	3%
Cc1ccc(-n2nc(C)c3c2OC(N)=C(C#N)C3c2ccco2)cc1 (stereo unspecified)	9%	-22%	-3%	-2%	-21%	-5%
O=C1NN(c2ccccc2)C(=O)/C1=C/c1ccc(-c2ccc(C(=O)O)cc2)o1	.	?	-32%	-7%	.	.
COc1ccc(-c2nnc3n2N=C(c2c(OC)cccc2OC)CS3)c(OC)c1	3%	.	-9%	-3%	.	16%
